Assay results: PubChem BioAssay (EPA / NIEHS)
Records with an inconclusive call do not appear. Some structures have more than one record in an assay (separate samples or runs), and their calls can disagree. Active and inactive are the calls of the source. How the source made its calls: active means hit-call score of the fitted dose curve at least 0.9, where 1 is the maximum; inconclusive means response in the unintended direction; inactive means score below 0.9. Peptide text beside a SMILES is read from it.

Experiments:
[1] = target: Luciferin 4-monooxygenase (Photinus pyralis) (UniProt P08659); assay: CCTE_Simmons_QuantiLum_inhib_2: CCTE's Firefly Luciferase Inhibition Assay, Simmons Lab (AID 2283767);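 on AC50: potency for inhibitors that lower luciferase luminescence relative to DMSO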
Method in brief: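 Cell-free recombinant firefly luciferase (5 ng/well) in 200mM potassium phosphate with 1 mg/ml BSA, 30 min at 37C with 8 concentrations from 5 nM to 87.5 uM [final], 0.5% DMSO. Luminescence read after D-luciferin (150uM)/dATP (147uM) reagent injection, pH 7.8; triplicates.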

[2] = ACEA_AR_antagonist_AUC_viability: ACEA Biosciences xCELLigence Real-Time Cell Analysis on Androgen Receptor Antagonism for Viability (AID 2283776);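 further: hits lower the growth signal relative to DMSO meaning cytotoxicity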
Method in brief: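 22Rv1 human prostate cancer cells were seeded on electrode plates, monitored overnight, then exposed to eight 1:4 dilutions from 100 uM final. Impedance-based growth kinetics at 80 h gave an AUC viability endpoint normalized to DMSO.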

[3] = ACEA_AR_agonist_AUC_viability: ACEA Biosciences xCELLigence Real-Time Cell Analysis on Androgen Receptor Agonism for Viability (AID 2283775);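 on AC50: viability read 80 hours after compound addition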
Method in brief: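 Real-time impedance tracking of 22Rv1 growth, readings every 5 min for 5 h then hourly; area-under-curve viability endpoint at 80 hours, relative to DMSO. Compounds at eight concentrations, 1:4 steps, top 100 uM, n = 2.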

[4] = target: zebrafish Estrogen Receptor (ESR1), esr1 (gene 259252) (UniProt P57717); assay: ATG_zfER1_XSP1: Attagene TRANS-FACTORIAL Multi-Species (XSP1) HepG2 Assay for zebrafish Estrogen Receptor (ESR1) (AID 2283772)
Procedure: (§1) ATG_XSP1_multi-species_TRANS is a cell-based, multiplexed assay created by modifying the existing Attagene TRANS-FACTORIAL system to include a panel of nuclear receptors from some or all the following species: human (Homo sapiens), mouse (Mus musculus), frog (Xenopus laevis), zebrafish (Danio rerio), chicken (Gallus gallus), and turtle (Chrysemys picta). The ECOTOX-FACTORIAL format uses HepG2, a human liver cell line, with measurements taken at 24 hours after chemical dosing in a 24-well plate. Xsp1 included 3 nM 6-alpha-fluorotestosterone to partially stimulate the androgen receptor.ATG_zfER1_XSP1 is one of 29 assay components measured or calculated from the ATG_XSP1_multi-species_TRANS assay. It is designed to make measurements of mRNA induction, a form of inducible reporter, as detected with fluorescence intensity signals by Reverse transcription polymerase chain reaction (RT-PCR) and Capillary electrophoresis technology.The assay endpoint ATG_zfER1_XSP1 was analyzed in the positive analysis fitting direction relative to DMSO as the negative control and baseline of activity. […] Furthermore, this assay endpoint can be referred to as a primary readout, because this assay has produced multiple assay endpoints where this one serves a reporter gene function. […]

[5] = system: zebrafish Estrogen Receptor (ESR2B), gene 317733; assay: ATG_zfER2b_XSP1: Attagene TRANS-FACTORIAL Multi-Species (XSP1) HepG2 Assay for zebrafish Estrogen Receptor (ESR2B) (AID 2283773)
Procedure: as §1, with “receptor.ATG_zfER2b_XSP1” for “receptor.ATG_zfER1_XSP1”, “ATG_zfER2b_XSP1” for “ATG_zfER1_XSP1”

[6] = system: frog Estrogen Receptor (ESR2), gene 100174814; assay: ATG_frER2_XSP1: Attagene TRANS-FACTORIAL Multi-Species (XSP1) HepG2 Assay for frog Estrogen Receptor (ESR2) (AID 2283774)
Method in brief: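 HepG2 cells transiently transfected with GAL4-UAS reporter units expressing chimeric frog ER-Gal4; 3 nM 6-alpha-fluorotestosterone present. After 24 h dosing, reporter mRNA quantified by RT-PCR and capillary electrophoresis; gain-of-signal fitted relative to DMSO.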

[7] = system: frog Estrogen Receptor (ESR1), gene 398734; assay: ATG_frER1_XSP1: Attagene TRANS-FACTORIAL Multi-Species (XSP1) HepG2 Assay for frog Estrogen Receptor (ESR1) (AID 2283777)
Method in brief: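 HepG2 cells transiently transfected with frog ER–GAL4 chimera and GAL4-UAS reporter, with 3 nM 6-alpha-fluorotestosterone present; 24 h dosing, reporter mRNA quantified by RT-PCR and capillary electrophoresis, gain of signal versus DMSO.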

[8] = system: zebrafish Estrogen Receptor (ESR2A), gene 317734; assay: ATG_zfER2a_XSP1: Attagene TRANS-FACTORIAL Multi-Species (XSP1) HepG2 Assay for zebrafish Estrogen Receptor (ESR2A) (AID 2283778)
Method in brief: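 HepG2 cells transiently transfected with GAL4-UAS reporter units driven by a zebrafish ESR2A–Gal4 chimera; 24 h compound exposure with 3 nM 6-alpha-fluorotestosterone present. Reporter mRNA measured by RT-PCR with fluorescent capillary electrophoresis, fitted positive versus DMSO.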

[9] = target: chicken Estrogen Receptor (ESR1), ESR1 (gene 396099) (UniProt P06212); assay: ATG_chERa_XSP1: Attagene TRANS-FACTORIAL Multi-Species (XSP1) HepG2 Assay for chicken Estrogen Receptor (ESR1) (AID 2283779)
Method in brief: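 HepG2 cells transiently transfected with GAL4-UAS reporter units for chimeric chicken ERα-Gal4, dosed 24 h with 3 nM 6-alpha-fluorotestosterone present. Reporter mRNA by RT-PCR and capillary electrophoresis; gain-of-signal fit versus DMSO.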

[10] = target: Estrogen receptor (Homo sapiens) (UniProt P03372); assay: ATG_hERa_XSP1: Attagene TRANS-FACTORIAL Multi-Species (XSP1) HepG2 Assay for human Estrogen Receptor (ESR1) (AID 2283780)
Method in brief: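 HepG2 cells transiently transfected with GAL4-UAS reporter units and chimeric NR-Gal4 constructs; 24 h after dosing, reporter mRNA quantified by RT-PCR and capillary electrophoresis. Medium contained 3 nM 6-alpha-fluorotestosterone; activity fitted as gain-of-signal versus DMSO.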

Sequence of Luciferin 4-monooxygenase (Photinus pyralis) (P08659 whole entry, looked up): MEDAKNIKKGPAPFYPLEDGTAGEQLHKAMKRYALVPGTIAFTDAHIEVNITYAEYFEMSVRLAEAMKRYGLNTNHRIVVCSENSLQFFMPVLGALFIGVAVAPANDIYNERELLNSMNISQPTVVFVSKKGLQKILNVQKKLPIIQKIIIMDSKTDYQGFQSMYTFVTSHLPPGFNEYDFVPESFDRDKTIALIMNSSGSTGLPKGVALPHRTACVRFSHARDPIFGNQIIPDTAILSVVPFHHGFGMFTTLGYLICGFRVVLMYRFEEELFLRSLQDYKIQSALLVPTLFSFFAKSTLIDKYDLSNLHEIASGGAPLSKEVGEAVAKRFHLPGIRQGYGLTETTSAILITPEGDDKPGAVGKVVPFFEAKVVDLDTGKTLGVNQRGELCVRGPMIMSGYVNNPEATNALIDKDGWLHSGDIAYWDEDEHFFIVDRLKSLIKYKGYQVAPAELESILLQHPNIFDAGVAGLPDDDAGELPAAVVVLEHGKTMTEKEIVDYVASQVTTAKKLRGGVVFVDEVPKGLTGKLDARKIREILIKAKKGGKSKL
Sequence of Estrogen receptor (Homo sapiens) (P03372 whole entry, looked up, the tested form may be a part): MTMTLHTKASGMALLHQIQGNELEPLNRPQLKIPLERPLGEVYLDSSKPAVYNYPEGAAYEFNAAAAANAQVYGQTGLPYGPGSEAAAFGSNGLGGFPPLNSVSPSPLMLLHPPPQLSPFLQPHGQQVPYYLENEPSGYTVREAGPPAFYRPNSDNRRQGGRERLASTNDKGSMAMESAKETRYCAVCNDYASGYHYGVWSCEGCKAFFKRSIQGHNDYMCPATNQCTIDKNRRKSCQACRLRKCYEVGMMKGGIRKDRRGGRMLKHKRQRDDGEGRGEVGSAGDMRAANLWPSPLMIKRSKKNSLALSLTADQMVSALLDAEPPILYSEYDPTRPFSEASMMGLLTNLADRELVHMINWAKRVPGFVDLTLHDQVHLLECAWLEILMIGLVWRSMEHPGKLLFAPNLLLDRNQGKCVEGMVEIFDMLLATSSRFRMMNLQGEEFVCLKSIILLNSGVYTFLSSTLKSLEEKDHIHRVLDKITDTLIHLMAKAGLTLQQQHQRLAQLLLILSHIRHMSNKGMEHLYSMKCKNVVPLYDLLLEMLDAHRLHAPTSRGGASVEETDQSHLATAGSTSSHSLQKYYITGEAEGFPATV
Sequence of chicken Estrogen Receptor (ESR1), ESR1 (gene 396099) (P06212 whole entry, looked up, the tested form may be a part): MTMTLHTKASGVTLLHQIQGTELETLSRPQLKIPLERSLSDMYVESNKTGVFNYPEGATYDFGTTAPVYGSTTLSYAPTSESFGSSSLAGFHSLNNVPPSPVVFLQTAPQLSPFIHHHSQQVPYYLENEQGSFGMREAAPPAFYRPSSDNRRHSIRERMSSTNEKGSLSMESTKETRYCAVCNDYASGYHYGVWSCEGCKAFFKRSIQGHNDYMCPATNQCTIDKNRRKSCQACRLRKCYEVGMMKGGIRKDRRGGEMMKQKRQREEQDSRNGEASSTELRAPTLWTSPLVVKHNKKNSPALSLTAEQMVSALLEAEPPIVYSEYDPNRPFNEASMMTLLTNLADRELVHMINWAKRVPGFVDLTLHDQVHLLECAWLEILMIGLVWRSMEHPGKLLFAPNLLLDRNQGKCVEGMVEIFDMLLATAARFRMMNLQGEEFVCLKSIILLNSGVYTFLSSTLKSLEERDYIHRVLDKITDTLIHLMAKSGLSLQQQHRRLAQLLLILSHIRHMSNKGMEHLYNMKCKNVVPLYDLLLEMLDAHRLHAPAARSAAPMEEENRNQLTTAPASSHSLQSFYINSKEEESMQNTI
Sequence of zebrafish Estrogen Receptor (ESR1), esr1 (gene 259252) (P57717 whole entry, looked up): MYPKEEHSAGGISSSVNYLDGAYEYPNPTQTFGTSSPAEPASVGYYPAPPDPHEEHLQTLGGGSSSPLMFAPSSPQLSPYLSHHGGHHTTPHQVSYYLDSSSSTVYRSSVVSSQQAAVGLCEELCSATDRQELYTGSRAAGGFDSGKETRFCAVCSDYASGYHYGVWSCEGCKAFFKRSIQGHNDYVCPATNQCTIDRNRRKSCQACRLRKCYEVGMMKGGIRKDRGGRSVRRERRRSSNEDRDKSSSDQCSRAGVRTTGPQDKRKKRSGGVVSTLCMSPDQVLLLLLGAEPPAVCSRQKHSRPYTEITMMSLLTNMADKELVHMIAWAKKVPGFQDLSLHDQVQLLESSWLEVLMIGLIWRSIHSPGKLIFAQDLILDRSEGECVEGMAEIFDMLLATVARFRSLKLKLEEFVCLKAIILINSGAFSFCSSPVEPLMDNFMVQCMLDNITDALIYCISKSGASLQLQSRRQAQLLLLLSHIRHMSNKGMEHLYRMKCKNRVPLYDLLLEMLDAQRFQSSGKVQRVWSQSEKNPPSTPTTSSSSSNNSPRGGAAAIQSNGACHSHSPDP

CCCCCCCOC(=O)c1ccc(O)cc1
AC50 [1]: 76.7 µM (active)
outcome [2]: inactive

CCCCC/C=C\C/C=C\CCCCCCCC(=O)O
outcome [1]: inactive
outcome [3]: inactive
outcome [2]: inactive

N#Cc1ccc(C(c2ccc(C#N)cc2)n2cncn2)cc1
outcome [1]: inactive
AC50 [3]: 4.94 µM (active)

c1ccc(Nc2cccc3ccccc23)cc1
AC50 [1]: 53.8 µM (active)
outcome [3]: inactive
AC50 [2]: 2.4 µM (active)

CC(C)(C)NC(=O)[C@H]1CC[C@H]2[C@@H]3CC[C@H]4NC(=O)C=C[C@]4(C)[C@H]3CC[C@]12C
outcome [4]: inactive
AC50 [5]: 67.2 µM (active)
AC50 [6]: 38.1 µM (active)
AC50 [3]: 78 µM (active)
outcome [3]: inactive
AC50 [2]: 50 µM (active)
outcome [2]: inactive
outcome [7]: inactive
outcome [8]: inactive
outcome [9]: inactive
outcome [10]: inactive

CC(C)c1ccc(O)c(C(C)C)c1
outcome [1]: inactive
outcome [3]: inactive

CCCC=C(C=O)CC
outcome [3]: inactive

Fc1ccc(Br)cc1
outcome [3]: inactive

CCCCCCOc1ccc(N)cc1
AC50 [1]: 28.7 µM (active)
outcome [2]: inactive

CN(C)Cc1cc(CN(C)C)c(O)c(CN(C)C)c1
AC50 [3]: 4.16 µM (active)

C/C=C/C=C/CCCCCCCO
outcome [1]: inactive

COc1ccc(C(=O)c2ccccc2)c(O)c1
AC50 [1]: 53.6 µM (active)
outcome [3]: inactive
outcome [2]: inactive

CCCCCCCCCCCC(=O)N(C)CC(=O)O
outcome [3]: inactive
outcome [2]: inactive

CCCCc1ccc(Cl)cc1
outcome [3]: inactive
outcome [2]: inactive

Oc1ccc(-c2ccccc2)c(Cl)c1
outcome [3]: inactive
AC50 [2]: 0.598 µM (active)

CC(C)c1cc(C(C)C)cc(C(C)C)c1
outcome [3]: inactive
outcome [2]: inactive

CCCCC(C=O)CC (centres undefined)
outcome [3]: inactive

CCCCCCCCCCCCCCCCCCOS(=O)(=O)O
outcome [3]: inactive

C=C[C@@]1(C)CC(=O)[C@]2(O)[C@@]3(C)[C@@H](O)CCC(C)(C)[C@@H]3[C@H](O)[C@H](OC(C)=O)[C@@]2(C)O1
AC50 [3]: 6.78 µM (active)
outcome [2]: inactive

O=C(O)C1CCC(C(=O)O)CC1 (centres undefined)
outcome [3]: inactive

Cc1c(C(=O)c2c[nH]n(C)c2=O)ccc(S(C)(=O)=O)c1C1=NOCC1
outcome [3]: inactive
outcome [2]: inactive

CC(=O)OC(C)c1ccccc1 (centres undefined)
outcome [3]: inactive
outcome [2]: inactive

CCCCCCCCCC[N+](C)(CCCCCCCCCC)CCC[Si](OC)(OC)OC
AC50 [3]: 5.04 µM (active)
AC50 [2]: 16.1 µM (active)

C=C1C[C@H]2[C@@H]3C=C(C)C4=CC(=O)CC[C@]4(C)[C@H]3CC[C@]2(C)[C@@]1(OC(C)=O)C(C)=O
outcome [3]: inactive
outcome [2]: inactive

CC(=O)OC1CCCCC1C(C)(C)C (centres undefined)
outcome [3]: inactive
outcome [2]: inactive

CCCCNC(=S)NCCCC
outcome [3]: inactive

C=C[Si](OCCOC)(OCCOC)OCCOC
outcome [3]: inactive

CC(=O)OCc1ccccc1
outcome [3]: inactive
outcome [2]: inactive

C=C(C)C1CC=C(C)CC1 (centres undefined)
outcome [3]: inactive

O=C(OCc1ccccc1)c1ccc(O)cc1
outcome [3]: inactive

CCCCC(=O)O
outcome [3]: inactive
outcome [2]: inactive

Cc1ccc([N+](=O)[O-])cc1N
outcome [3]: inactive
outcome [2]: inactive

CCCCC(CC)COC(=O)/C=C/c1ccc(OC)cc1 (centres undefined)
outcome [3]: inactive

CCc1cccc(C)c1N
outcome [3]: inactive
outcome [2]: inactive

COC(=O)[C@H](Cc1ccccc1)NC(=O)[C@@H](N)CC(=O)O (H-Asp-Phe-OMe)
outcome [3]: inactive
outcome [2]: inactive

CCCCC(CC)COS(=O)(=O)O (centres undefined)
outcome [3]: inactive
outcome [2]: inactive

O=C(OCCc1ccccc1)c1ccccc1
outcome [3]: inactive
outcome [2]: inactive

CCCC(CC)c1ccccc1 (centres undefined)
outcome [3]: inactive
outcome [2]: inactive

C[Si](C)(C)N[Si](C)(C)C
outcome [3]: inactive
outcome [2]: inactive

CC1=CCC2CC1C2(C)C (centres undefined)
outcome [3]: inactive

CCC(C)(O)CCCC(C)C (centres undefined)
outcome [3]: inactive
outcome [2]: inactive

CCN1CN(CC)CN(CC)C1
outcome [3]: inactive
outcome [2]: inactive

CCCCCCC=O
outcome [3]: inactive
outcome [2]: inactive

CCOC(=O)c1ccc(C)cc1
outcome [2]: inactive

CCCCCC[C@@H](O)C/C=C\CCCCCCCC(=O)OCC(O)CO (some centres undefined)
outcome [2]: inactive

CCOC(=O)C1=NOC(c2ccccc2)(c2ccccc2)C1
outcome [2]: inactive

CC(C)(C)N
outcome [3]: inactive
outcome [2]: inactive

CCCCCCCCCC(C)=O
outcome [3]: inactive
outcome [2]: inactive

CCOC(=O)c1ccccc1C
outcome [3]: inactive
outcome [2]: inactive

CCCCCCO
outcome [2]: inactive

CCCCCCOC(=O)CCCCC(=O)OCCCCCC
outcome [2]: inactive

CC(C)=CCCC(C)=CC#N
outcome [2]: inactive

CCCCOCCOC(=O)COc1ccc(Cl)cc1Cl
outcome [3]: inactive
outcome [2]: inactive

CCCCCCCCC(CO)CCCCCC (centres undefined)
outcome [3]: inactive
outcome [2]: inactive

Cc1cc(C)n(CO)n1
outcome [3]: inactive
outcome [2]: inactive

C1CNCCN1
outcome [3]: inactive
outcome [2]: inactive

O=C(Nc1ccccc1)c1cc(Cl)ccc1O
AC50 [3]: 14.3 µM (active)
AC50 [2]: 16.6 µM (active)

N#Cc1ccc(C2CCCc3cncn32)cc1 (centres undefined)
outcome [3]: inactive
outcome [2]: inactive
